Data on 17 molecules can be found in PubChem BioAssay.

The nature of this assay: JC-1 mitochondrial signal, unstimulated MM1S myeloma – cell-based, JC-1 fluorescence, 24 h, 100 nL compound, profiling panel (AID 1170). Further: test concentration not given here. The note with it: MM1S mitochondrial potential, higher = more signal.
The molecule `Cc1ccc(S[C@]2(C(=O)NCC(C)C)CC(=O)N(Cc3ccccc3Cl)[C@@H]2c2ccc(CO)cc2I)cc1` yielded a z-score of -1.75.

In turn, `C=CCC(OC(C)=O)[C@@H]1[C@@H](N(Cc2ccc(-c3ccccc3)cc2)C(=O)c2cccc3ccccc23)c2cc(OCCCO)ccc2N1C(=O)Cc1ccc2ccccc2c1` (some centres not stated) had a z-score of 0.313.

`CC=CC(O)C1C=CC2C(=O)N(C)C(=O)C2N1Nc1ccc([N+](=O)[O-])cc1[N+](=O)[O-]` (configuration not stated) yielded a z-score of -0.635.

`CC(C)(C)OC(=O)CC[C@]1(C(=O)NCCN2CCOCC2)N=C(c2ccc(OCCCO)cc2)O[C@H]1c1ccccc1`: the z-score is -0.158.

`CCCCC(=C=CC[C@@H](O)c1ccc(OCCO)cc1)C[C@@H](O)COCc1ccccc1`: the z-score was -1.18.

For the molecule `COC(=O)[C@H](Cc1ccccc1)N1CC(/C=C/C2CC2)=C[C@@H]1[C@@H](O)Cc1ccccc1`, the z-score was -2.45.

On to `COCCOC(=O)N1C(=O)[C@@]2(c3cc(C#CCC(C(=O)OC)C(=O)OC)ccc31)[C@H](c1ccc(OCCO)cc1)N1[C@H](c3ccccc3)[C@H](c3ccccc3)OC(=O)[C@H]1[C@@H]2C(=O)N1CCN(c2ncccn2)CC1`, for which the z-score is -1.53.

Molecule `CN(C)C(=O)[C@]1(CCC(=O)OC(C)(C)C)N=C(c2ccc(OCCCO)cc2)O[C@@H]1c1ccccc1` had a z-score of 0.211.

The molecule `COCCOC(=O)N1C(=O)[C@@]2(c3cc(C#CC4(O)CCCCCC4)ccc31)[C@H](C(N)=O)[C@H]1C(=O)O[C@H](c3ccccc3)[C@H](c3ccccc3)N1[C@@H]2c1ccccc1OCCO` came in with a z-score of -1.7.

As to `CC(CO)N1C(=O)[C@@H]2C3C(=O)OCCC/C=C\[C@H]3OC23C=CCN(Cn2nnc4ccccc42)C(=O)[C@@H]13` (some centres not stated), the z-score was -1.33.

`COC(=O)[C@@]1(Cc2ccc(OC)cc2)[C@H]2c3cc(C(=O)N(C)C)n(CCc4c[nH]c5ccc(O)cc45)c3C[C@H]2CN1C(=O)c1ccccc1` registered a z-score of -1.37.

As for `O=c1cccc(-c2cccc(Cl)c2)o1`, the z-score is -0.024.

Turning to `O=C1O[C@H](c2ccccc2)[C@H](c2ccccc2)N2[C@H]1[C@@H](C(=O)O)[C@]1(C(=O)Nc3ccccc31)[C@H]2c1ccc(O)cc1`, the z-score turned out to be 0.0818.

As to `COCCOC(=O)N1C(=O)[C@@]2(c3ccccc31)[C@H](C(=O)N1CCN(c3ncccn3)CC1)[C@H]1C(=O)O[C@H](c3ccccc3)[C@H](c3ccccc3)N1[C@@H]2c1ccc(OCCO)cc1`, the z-score was -1.27.

Turning to `CCOC(=O)C1=C[C@@H](c2ccccc2)N(S(=O)(=O)c2ccc(C)cc2)[C@H]1c1cccc(Cl)c1`, the z-score was 0.648.

Regarding `O=C1c2ccccc2[C@](Cc2ccccc2I)(C(=O)NCCN2CCOCC2)[C@H](c2ccc(CO)cc2)N1Cc1ccccc1`, the z-score was -0.462.

With `O=C(O)[C@H]1C[C@H]2C(=O)N3CCC[C@H]3C(=O)N2[C@H]1c1cccc(OCCO)c1`, the z-score was -0.568.
